Results filed as inconclusive are left out. The source made the active and inactive calls.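 Rule for the calls, unless noted: active = viability loss from added drug above about 55%, and viability with drug at most 40%, in both replicates (limit read from the data, passing the limit was not always enough); inconclusive = both conditions met in only one replicate; inactive = neither replicate meets both conditions.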
Assays:
[1] = reducers of endogenous Her2 protein level, primary screen, SKBR3 breast tumor cells, AlphaScreen, ATP viability (AID 461;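 active = Her2 level under about 52% in both replicate screens, with viability over 70% of control, limit read from the data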;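 for Her2 level: lower value means less Her2 protein in the cells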;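 for viability: percent of carrier control wells set as 100% viability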); settings: 18-24 h, measured here: SKBR3 viability, ATP luminescence, at 10 µM
[2] = molecular target: Receptor tyrosine-protein kinase erbB-2 (Homo sapiens) (UniProt P04626); test: as above; settings: 18-24 h, at 10 µM, stronger effect = lower value
[3] = SK-BR-3 cell growth inhibitors, pilot screen, 24 h, human (AID 572;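 active = viability at or below 10% of carrier control in both of two separate runs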;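 note: compound exposure lasted between 18 and 24 h rather than exactly 24 h; 100% = carrier-treated control wells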); settings: SK-BR-3 viability, CellTiter-Glo luminescence, at 10 µM, stronger effect = lower value
[4] = HUVEC growth inhibition – cell-based, human, primary screen (AID 575;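 active = viability at or below 30% in both replicate assays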;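 note: 100% = median of untreated cell wells with 0.1% DMSO on each plate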); settings: HUVEC proliferation, CellTiter-Glo luminescence, 72 h; at 10 µM; stronger effect = lower value
[5] = growth inhibitors of H69AR lung tumor, primary screen, human, duplicate replicates (AID 580;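 active = viability at or under a set limit in both replicates, limit being median viability minus 3 SD, cut at about 48% in these data, passing the limit was not always enough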;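 note: 100% = mean luminescence of untreated wells and 0% = no signal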); settings: H69AR lung tumor cells viability, ATP luminescence, 72 h; at 10 µM; stronger effect = lower value
[6] = reversal of MRP1-mediated doxorubicin resistance, pilot screen, H69AR cells, doxorubicin co-treatment (AID 601); settings: CellTiter-Glo, 72 h, at 10 µM; for differential viability (reversal): stronger effect = higher value
[7] = 384-well plate pilot, post-Golgi transport modulator project, inhibition of yeast transport mutant growth (AID 636; in the data active = inhibition above about 31%); settings: absorbance 615 nm, about 18 h, stronger effect = higher value
[8] = growth suppression of yeast trafficking mutant, preliminary HTS, modulators of trafficking downstream of Golgi apparatus project, 1536-format plate, OD 615 nm (AID 637; in the data active = inhibition above about 30%); settings: yeast transport mutant growth, absorbance 615 nm, 18 h; stronger effect = higher value
[9] = OD615 S. cerevisiae growth inhibition, permissive medium, pilot counter-assay, permissive growth control for S. cerevisiae lifespan shortening project (AID 705;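 active = growth inhibition above 25% in both replicates, a cutoff set 3 SD above the mean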); settings: OD615, 24 h, at 10 µM, stronger effect = higher value
[10] = Restrictive medium S. cerevisiae growth inhibition, OD615, pilot screen of yeast lifespan reduction project, restrictive growth control (AID 706;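 active = growth inhibition above a set limit, 3 SD over mean compound inhibition, in both replicates, cut at about 43% in these data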;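 note: modified DeaD lifespan yeast strain shifted to restrictive glucose medium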); settings: OD615, 48 h, at 10 µM, stronger effect = higher value
[11] = viability gain of MRP-1-high H69AR cells under doxorubicin, pilot screen, MRP-1 activator project, CellTiter-Glo, duplicate (AID 807;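 active = viability increase at or above a cutoff of the median across tested compounds plus 3 SD, cut at about 8.5% in these data, passing the limit was not always enough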;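 note: compound pretreatment 18-22 h then 72 h combined with doxorubicin; 0% = doxorubicin alone and 100% = vehicle without doxorubicin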); settings: H69AR viability with doxorubicin, CellTiter-Glo luminescence; at 10 µM; stronger effect = higher value
[12] = growth suppression of beta-catenin knockout HCT116, pilot screen, human colon tumor cells (AID 823;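 active = cell viability at or below a set limit in both duplicate runs, the limit being the all-compound median minus 4 SD, cut at about 23% in these data, passing the limit was not always enough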;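 note: 0% = wells killed by 20 µM Hyamine and 100% = untreated DMSO cell wells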); settings: CellTiter-Glo, 60 h, at 10 µM, stronger effect = lower value
[13] = growth suppression of PTEN-deleted HCT116, pilot screen, cell-based, HCT116 clonal line, CellTiter-Glo (AID 824;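 active = viability at or below 27.92% in each of two runs, the all-compound median minus 4 SD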;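 note: 0% = 20 µM Hyamine control and 100% = vehicle cell control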); settings: 60 h, at 10 µM, stronger effect = lower value
[14] = inhibitors of the yeast RAM network, pilot screen, dse1pr::URA3 reporter, 5-FOA selection (AID 869;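 active = inhibition over a set limit, the all-compound mean plus 3 SD, in both replicate runs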;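 note: 0% = DMSO wells with no growth and 100% = 10 µM 1-NA-PP1 with full growth; RAM network block rescues cells from 5-FOA so hits raise OD615 growth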); settings: S. cerevisiae dse1pr::URA3 5-FOA growth, OD615, 2 d; at 10 µM; stronger effect = higher value; strain carries analog-sensitive mutant Cbk1 kinase
[15] = H69AR cells + 2 uM doxorubicin, measured here: viability with 2 uM doxorubicin, stronger effect = lower value
[16] = H69AR cells, compound alone cytotoxicity

Receptor tyrosine-protein kinase erbB-2 (Homo sapiens), sequence (P04626 whole entry, looked up): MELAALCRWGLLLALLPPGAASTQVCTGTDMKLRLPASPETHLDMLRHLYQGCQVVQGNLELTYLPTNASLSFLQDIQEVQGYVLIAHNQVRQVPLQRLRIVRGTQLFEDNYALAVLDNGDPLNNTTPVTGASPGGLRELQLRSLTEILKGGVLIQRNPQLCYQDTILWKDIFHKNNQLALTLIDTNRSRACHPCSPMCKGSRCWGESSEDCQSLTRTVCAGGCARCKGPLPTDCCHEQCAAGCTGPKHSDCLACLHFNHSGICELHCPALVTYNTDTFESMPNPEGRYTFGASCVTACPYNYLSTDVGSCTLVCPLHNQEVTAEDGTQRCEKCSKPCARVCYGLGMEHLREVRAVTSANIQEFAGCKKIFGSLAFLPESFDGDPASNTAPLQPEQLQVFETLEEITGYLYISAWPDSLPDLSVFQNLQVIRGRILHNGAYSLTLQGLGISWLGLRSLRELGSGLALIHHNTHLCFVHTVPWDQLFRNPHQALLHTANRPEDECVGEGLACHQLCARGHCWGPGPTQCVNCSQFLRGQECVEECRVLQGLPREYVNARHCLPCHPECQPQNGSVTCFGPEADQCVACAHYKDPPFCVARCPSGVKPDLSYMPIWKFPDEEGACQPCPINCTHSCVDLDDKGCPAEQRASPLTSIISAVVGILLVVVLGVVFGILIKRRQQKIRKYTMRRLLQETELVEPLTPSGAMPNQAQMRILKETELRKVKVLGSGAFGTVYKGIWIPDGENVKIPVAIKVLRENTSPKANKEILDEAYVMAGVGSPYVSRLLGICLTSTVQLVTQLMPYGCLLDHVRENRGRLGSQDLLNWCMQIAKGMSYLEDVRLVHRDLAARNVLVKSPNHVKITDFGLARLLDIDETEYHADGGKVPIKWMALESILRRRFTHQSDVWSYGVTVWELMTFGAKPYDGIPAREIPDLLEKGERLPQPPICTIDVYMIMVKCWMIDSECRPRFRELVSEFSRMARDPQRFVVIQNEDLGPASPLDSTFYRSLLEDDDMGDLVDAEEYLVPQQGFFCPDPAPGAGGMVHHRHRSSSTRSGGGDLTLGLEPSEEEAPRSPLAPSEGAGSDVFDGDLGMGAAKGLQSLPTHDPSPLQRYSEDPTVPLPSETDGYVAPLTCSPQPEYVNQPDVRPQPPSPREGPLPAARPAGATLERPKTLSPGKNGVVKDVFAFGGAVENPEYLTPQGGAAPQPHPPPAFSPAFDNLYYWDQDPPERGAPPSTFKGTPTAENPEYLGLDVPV

SMILES	viability [1] [%]	Her2 level [2]	viability [3]	viability [4]	viability [5]	differential viability (reversal) ([6]; H69AR cells + 2 uM doxorubicin)	viability [6, 15] [%]	viability [6, 16] [%]	inhibition [7]	inhibition [8]	growth inhibition [9]	growth inhibition [10]	viability increase [11]	viability [12]	viability [13]	inhibition [14]
COc1ccc(CC(=O)NCc2ccccc2)cc1S(=O)(=O)N1CCOCC1	110	106% (inactive)	110% (inactive)	93.5% (inactive)	89% (inactive)	-9.06% (inactive)	98.1	89	-2.5% (inactive)	5.82% (inactive)	–	–	–	–	–	–
COc1ccc(-n2nc(C(=O)NCC(=O)NCC3CCCO3)c3ccccc3c2=O)cc1 (centres undefined)	120	86.5% (inactive)	120% (inactive)	103% (inactive)	85.5% (inactive)	-6.73% (inactive)	92.2	85.5	-0.78% (inactive)	1.15% (inactive)	–	–	–	–	–	–
COc1ccc(Cl)cc1NC(=O)COc1cccc(-n2cnnn2)c1	110	80% (inactive)	110% (inactive)	98.5% (inactive)	86.4% (inactive)	4.85% (inactive)	81.5	86.4	-5.87% (inactive)	1.61% (inactive)	–	–	–	–	–	–
Cc1cccc(N(C)C(=O)c2cc3cc4ccc(C)cc4nc3o2)c1	89	73.5% (inactive)	89% (inactive)	57.1% (inactive)	12% (active)	-36.7% (inactive)	48.8	12	-4% (inactive)	-4.26% (inactive)	–	–	–	–	–	–
Cc1nc2sc(C(c3cccc(F)c3)N3CCC(C)CC3)c(O)n2n1 (centres undefined)	88	77% (inactive)	88% (inactive)	101% (inactive)	96.3% (inactive)	9.65% (inactive)	86.7	96.3	-6.71% (inactive)	1.75% (inactive)	–	–	–	–	–	–
Cc1ccc2c(c1)CCCN2C(=O)C1CCCO1 (centres undefined)	101	100% (inactive)	101% (inactive)	99.3% (inactive)	108% (inactive)	14.6% (inactive)	93.3	108	-1.97% (inactive)	-6.83% (inactive)	–	–	–	–	–	–
CCOc1ccc2oc(-c3ccccc3)c(C(=O)N3CCN(CCO)CC3)c2c1	97.5	83% (inactive)	97.5% (inactive)	74.3% (inactive)	72.9% (inactive)	3.36% (inactive)	69.6	72.9	-4.42% (inactive)	0% (inactive)	–	–	–	–	–	–
O=C(C1CCN(c2nnc(-n3cccc3)s2)CC1)N1CCN(Cc2ccc3c(c2)OCO3)CC1	78.5	80.5% (inactive)	78.5% (inactive)	105% (inactive)	82% (inactive)	-3.6% (inactive)	85.6	82	3.59% (inactive)	1.67% (inactive)	10.4% (inactive)	10.1% (inactive)	-0.09% (inactive)	59.1% (inactive)	64.8% (inactive)	2.78% (inactive)
Cn1cccc1Cc1nnc(SCC(=O)N2CCOCC2)n1-c1ccc(F)cc1	88.5	104% (inactive)	88.5% (inactive)	106% (inactive)	99.7% (inactive)	11.4% (inactive)	88.3	99.7	-6.93% (inactive)	0.33% (inactive)	5.02% (inactive)	19.7% (inactive)	-1.33% (inactive)	102% (inactive)	94.3% (inactive)	-0.47% (inactive)
Cn1cnnc1Sc1nc2c(c(=O)n(C)c(=O)n2C)n1C	87	98.5% (inactive)	87% (inactive)	107% (inactive)	102% (inactive)	5.7% (inactive)	96.5	102	-0.79% (inactive)	-9.09% (inactive)	–	–	–	–	–	–
CCN(CC)CCOC(=O)c1cccc(OC)c1	115	105% (inactive)	115% (inactive)	96.9% (inactive)	90.2% (inactive)	-4.21% (inactive)	94.4	90.2	-5.07% (inactive)	-2.79% (inactive)	–	–	–	–	–	–
OC(CN1CCN(c2ccccc2)CC1)c1ccc2c(c1)CCN2 (centres undefined)	87.5	110% (inactive)	87.5% (inactive)	95.3% (inactive)	69.5% (inactive)	-26% (inactive)	95.5	69.5	-2.4% (inactive)	3.33% (inactive)	-10.4% (inactive)	-5.32% (inactive)	-6.11% (inactive)	83.9% (inactive)	84.4% (inactive)	0.78% (inactive)
O=C(NCC(c1cccnc1)N1CCN(c2ccc(F)cc2)CC1)OCc1ccccc1 (centres undefined)	101	66% (inactive)	101% (inactive)	85% (inactive)	91.8% (inactive)	-3.13% (inactive)	95	91.8	-2.57% (inactive)	32.9% (active)	–	–	–	–	–	–
CCCS(=O)(=O)C(=C1Nc2ccccc2N1)S(=O)(=O)CCC	105	97.5% (inactive)	105% (inactive)	93.4% (inactive)	103% (inactive)	12.9% (inactive)	89.8	103	-5.68% (inactive)	4.13% (inactive)	–	–	–	–	–	–
CCOC(=O)CC(NS(=O)(=O)c1ccc(NC(C)=O)cc1)c1ccc(OCC)cc1 (centres undefined)	115	100% (inactive)	115% (inactive)	110% (inactive)	90.9% (inactive)	-2.94% (inactive)	93.9	90.9	-7.63% (inactive)	-4.91% (inactive)	–	–	–	–	–	–
C=CCn1c(COc2cccc(C)c2)nnc1SCC(=O)NC(=O)NCc1ccco1	108	95% (inactive)	108% (inactive)	78.4% (inactive)	78.2% (inactive)	-3.14% (inactive)	81.3	78.2	-5.07% (inactive)	-0.48% (inactive)	–	–	–	–	–	–
CCCCN(CCCNC(=O)C1CCN(S(=O)(=O)CC)CC1)c1ccccc1	87	89.5% (inactive)	87% (inactive)	97.3% (inactive)	96.6% (inactive)	-1.6% (inactive)	98.2	96.6	-2.89% (inactive)	-6.83% (inactive)	–	–	–	–	–	–
CCn1c(CSc2ncccn2)nnc1SCC(=O)N1c2ccccc2CC1C (centres undefined)	96	87.5% (inactive)	96% (inactive)	87.5% (inactive)	96.3% (inactive)	11.9% (inactive)	84.3	96.3	-5.73% (inactive)	5.41% (inactive)	–	–	–	–	–	–
COc1ccc(CNS(=O)(=O)c2ccc3oc(C(=O)O)c(C)c3c2)cc1	103	93% (inactive)	103% (inactive)	111% (inactive)	92.2% (inactive)	0.665% (inactive)	91.6	92.2	-3.64% (inactive)	-2.46% (inactive)	–	–	–	–	–	–
Cc1cccc(-n2c(=O)cc(N3CCN(c4ccc(F)cc4)CC3)[nH]c2=O)c1	85.5	110% (inactive)	85.5% (inactive)	66.5% (inactive)	71.9% (inactive)	0.095% (inactive)	71.8	71.9	-2.13% (inactive)	-2.33% (inactive)	-12.5% (inactive)	-8.2% (inactive)	-5.2% (inactive)	79.3% (inactive)	66.1% (inactive)	4.09% (inactive)
CCn1c(C(Cc2ccccc2)NC(=O)COC)nc2ccccc21 (centres undefined)	102	92% (inactive)	102% (inactive)	102% (inactive)	87.4% (inactive)	8.84% (inactive)	78.6	87.4	-6.13% (inactive)	4% (inactive)	–	–	–	–	–	–
CCCC(=O)Nc1ccccc1NC(=O)CN(C)S(=O)(=O)c1ccc(C)cc1	97	114% (inactive)	97% (inactive)	103% (inactive)	98.9% (inactive)	9.23% (inactive)	89.6	98.9	-4.8% (inactive)	-4.84% (inactive)	–	–	–	–	–	–
CC(=O)Nc1ccc(NC(=O)C(C)Oc2ccccc2F)cc1 (centres undefined)	102	102% (inactive)	102% (inactive)	113% (inactive)	103% (inactive)	18.8% (inactive)	84	103	-5.97% (inactive)	-2.22% (inactive)	–	–	–	–	–	–
CCN1CCN(c2nc(-c3cccnc3)nc3ccccc23)CC1	89	94.5% (inactive)	89% (inactive)	101% (inactive)	88.6% (inactive)	-2.89% (inactive)	91.5	88.6	-3.16% (inactive)	-0.63% (inactive)	–	–	–	–	–	–
CCOC(=O)N1CCC(Nc2c(-c3ccc(C)cc3)c(=O)c2=O)CC1	88.5	100% (inactive)	88.5% (inactive)	100% (inactive)	94.5% (inactive)	11.5% (inactive)	83	94.5	-8.42% (inactive)	-8.73% (inactive)	–	–	–	–	–	–
Cc1cc(C)nc(NS(=O)(=O)c2ccc(NC(=O)Cn3c(=O)oc4ccccc43)cc2)n1	89.5	101% (inactive)	89.5% (inactive)	89% (inactive)	86.7% (inactive)	2.6% (inactive)	84.2	86.7	-0.9% (inactive)	2% (inactive)	–	–	–	–	–	–
CCN1CCCC1CNCc1ccc(Cl)cc1Cl (centres undefined)	92.5	116% (inactive)	92.5% (inactive)	111% (inactive)	104% (inactive)	9.34% (inactive)	94.4	104	0.95% (inactive)	6.83% (inactive)	–	–	–	–	–	–
Cn1c(=O)[nH]c(=O)c2c1nc(NCCCn1ccnc1)n2Cc1ccccc1	89	108% (inactive)	89% (inactive)	97.9% (inactive)	95.8% (inactive)	4.16% (inactive)	91.7	95.8	-1.47% (inactive)	-3.44% (inactive)	–	–	–	–	–	–
COCCn1nnnc1C(c1cc2cc(C)cc(C)c2[nH]c1=O)N1CCN(c2ccccc2F)CC1 (centres undefined)	102	81.5% (inactive)	102% (inactive)	78.4% (inactive)	80.9% (inactive)	-5.39% (inactive)	86.3	80.9	-4% (inactive)	1.8% (inactive)	–	–	–	–	–	–

Reference: PubChem BioAssay
